{
  "source": "PubChem BioAssay AID504832",
  "about": "(National Center for Advancing Translational Sciences (NCATS), 2011)",
  "note": "The campaign covered roughly 310,000 compounds. About 18,000 (5.8%) were called active. Another 22% or so got no clear call; they are omitted. The call rests on the fitted dose curve; in most records, active means well fitted inhibition curve with a large enough effect; inconclusive means small, poorly fitted or top-dose-only effect, or another doubt; inactive means no such curve, though single readings can be large or run the other way. Only a selection was taken, and actives are over-represented in it overall. On the % scale 0 is the no-effect control and ±100 the full control effect; potency means the concentration at half of the fitted maximal effect.",
  "data": [
    {"assay": "Primary qHTS for delayed death inhibitors of the malarial parasite plastid, 48 hour incubation", "conditions": "P. falciparum luciferase growth in erythrocytes; series mostly up to 28.7 µM; activity change, negative = inhibition: at the top concentration", "outline": "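Parasite viability was followed by luminescence of a genomically integrated firefly luciferase. Cultures held 0.1% parasitemia at 2% hematocrit (final), incubated under 5% CO2 at 37 C.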", "values": [
      {"smiles": "O=C(CCC(=O)c1ccccc1)NCc1cccc(C(F)(F)F)c1", "activity change, negative = inhibition": "-13.6% (inactive)"},
      {"smiles": "Cn1nnnc1SCC(=O)Nc1nc2ccccc2s1", "activity change, negative = inhibition": "43.6% (inactive)"},
      {"smiles": "CCC1CCCCN1CCCNC(=O)Cn1nc(-c2ccccc2)ccc1=O", "note": "(stereo not given)", "activity change, negative = inhibition": "4.91% (inactive)"},
      {"smiles": "O=C(Nc1ccccc1)N(Cc1cccnc1)Cc1ccco1", "activity change, negative = inhibition": "-0.883% (inactive)"},
      {"smiles": "Cc1ccc(S(=O)(=O)N2CCOCC2)cc1C(=O)NC(=S)N(Cc1ccccc1)C(C)C", "activity change, negative = inhibition": "-2.96% (inactive)"},
      {"smiles": "Cc1onc(-c2c(Cl)cccc2Cl)c1C(=O)NNC(=O)c1c(-c2c(Cl)cccc2Cl)noc1C", "Potency": "8.28 µM (active)"},
      {"smiles": "CCOC(=O)c1c(NC(=O)Cn2nc(C(F)(F)F)cc2C)sc2c1CCC2", "Potency": "14.7 µM (active)"},
      {"smiles": "CCOC(=O)C1=C(O)/C(=C/c2cc(C)n(-c3ccccc3)c2C)N=C1C", "Potency": "0.0657 µM (active)"},
      {"smiles": "CCOc1ccc(CCNC(=O)COC(=O)c2ccc(F)c(S(=O)(=O)N3CCOCC3)c2)cc1OCC", "Potency": "14.7 µM (active)"},
      {"smiles": "COc1ccc(CCNC(=O)CN2CCC(n3nnc4cc(F)ccc43)CC2)cc1OC", "Potency": "7.38 µM (active)"},
      {"smiles": "Cc1nn(C)c(Cl)c1CN1CCC(Oc2ccc(C(=O)N3CCCC3)cc2)CC1", "activity change, negative = inhibition": "-15.3% (inactive)"},
      {"smiles": "Cc1cccc(C)c1NC(=O)C1(N(C(=O)c2ccccn2)c2ccc(O)cc2)CCCCC1", "activity change, negative = inhibition": "-0.862% (inactive)"},
      {"smiles": "Cc1nnc(SCC(=O)N2CCN(c3ccccc3)CC2)n1-c1ccccc1", "activity change, negative = inhibition": "-0.135% (inactive)"},
      {"smiles": "CCOc1ccc(N(CC(=O)NCc2ccc(OC)cc2)S(=O)(=O)c2c(C)noc2C)cc1", "activity change, negative = inhibition": "-15.5% (inactive)"},
      {"smiles": "Cc1sc2ncnc(Sc3nc4ccccc4s3)c2c1C", "Potency": "1.85 µM (active)"},
      {"smiles": "COc1cccc(C(=O)Nc2ccc(N3CCCC3)cc2)c1", "activity change, negative = inhibition": "73.1% (inactive)"},
      {"smiles": "O=C1C=C(c2cccc(Cl)c2O)C[C@@H](c2ccc(F)cc2)C1", "Potency": "2.08 µM (active)"},
      {"smiles": "O=c1c2c(nc3cc(-c4cccc(Cl)c4)[nH]n13)CCCC2", "activity change, negative = inhibition": "72.5% (inactive)"},
      {"smiles": "Fc1ccc2[nH]c3c(N4CCN(Cc5ccc6c(c5)OCO6)CC4)ncnc3c2c1", "Potency": "5.22 µM (active)"},
      {"smiles": "CCN(CC(=O)NCCc1ccccc1)S(=O)(=O)c1ccccc1", "activity change, negative = inhibition": "1.84% (inactive)"},
      {"smiles": "NS(=O)(=O)c1ccc(CNC(=O)c2cccc(S(=O)(=O)N3CCc4ccccc43)c2)cc1", "Potency": "14.7 µM (active)"},
      {"smiles": "Cc1ccc(S(=O)(=O)N[C@@H](Cc2ccccc2)C(=O)N2CCC(C(=O)N[C@H](C(=O)O)C(C)O)CC2)cc1", "note": "(stereo not given in full)", "activity change, negative = inhibition": "18.2% (inactive)"},
      {"smiles": "CCOc1ccc(N2C(=O)CSC2=NC#N)cc1", "activity change, negative = inhibition": "-21.6% (inactive)"},
      {"smiles": "N#CCCN(C(=O)COC(=O)C1CCN(c2ccc(C(F)(F)F)cn2)CC1)c1ccc(F)cc1", "activity change, negative = inhibition": "-1.84% (inactive)"},
      {"smiles": "CCOc1ccc(S(=O)(=O)N2CCCCC2)cc1NC(=O)CN1CCCC1c1cccs1", "note": "(stereo not given)", "Potency": "4.65 µM (active)"},
      {"smiles": "O=C(CSc1nnnn1C1CCCC1)N1CCCCC1", "activity change, negative = inhibition": "98.1% (inactive)"},
      {"smiles": "O=C(CSc1nc2ccccc2[nH]1)N/N=C/C=C\\c1ccccc1[N+](=O)[O-]", "activity change, negative = inhibition": "7.14% (inactive)"},
      {"smiles": "COc1ccc(CCN(C)C(=O)C2CCCN(Cc3ccc(OC)c(OC)c3)C2)cc1OC", "note": "(stereo not given)", "activity change, negative = inhibition": "-7.1% (inactive)"},
      {"smiles": "COc1ccc(N(C(=O)c2cccnc2)S(=O)(=O)c2ccc3c(c2)n(C)c(=O)n3C)cc1", "activity change, negative = inhibition": "2.95% (inactive)"},
      {"smiles": "O=C(CCNC(=O)C1CCN(S(=O)(=O)c2ccccc2)CC1)NC1CC1", "activity change, negative = inhibition": "14.5% (inactive)"},
      {"smiles": "CCCCCN(C(=O)CCC(=O)OCC(=O)NCc1ccc(OC)cc1)c1c(N)n(CCCC)c(=O)[nH]c1=O", "activity change, negative = inhibition": "11.3% (inactive)"},
      {"smiles": "COc1cccc(-n2cc(C(=O)O)c3ccccc3c2=O)c1", "activity change, negative = inhibition": "-2.63% (inactive)"},
      {"smiles": "Cc1ccc(CC2C(=O)N(c3ccc(F)cc3)C(=O)C2C)cc1", "note": "(stereo not given)", "activity change, negative = inhibition": "39.4% (inactive)"},
      {"smiles": "NC(=O)c1ccccc1NC(=O)c1ccccc1F", "activity change, negative = inhibition": "49.4% (inactive)"},
      {"smiles": "NC(=O)COC(=O)/C=C/c1ccc2ccccc2n1", "activity change, negative = inhibition": "0% (inactive)"},
      {"smiles": "Cc1cc(C)n2nc(C(=O)OC(C)C(=O)c3cc(C)c(C)cc3C)nc2n1", "note": "(stereo not given)", "activity change, negative = inhibition": "11.2% (inactive)"},
      {"smiles": "C[C@@H](NC(=O)[C@@H]1Cc2ccccc2CN1)C(=O)NC1CCCC1", "activity change, negative = inhibition": "-0.639% (inactive)"},
      {"smiles": "O=C(Nc1nnc(-c2ccc(F)cc2)s1)c1c(F)cccc1Cl", "activity change, negative = inhibition": "10.8% (inactive)"},
      {"smiles": "CC1CN(C2CCCCC2)c2nc3c(c(=O)n(C)c(=O)n3C)n2C1", "note": "(stereo not given)", "activity change, negative = inhibition": "-9.99% (inactive)"},
      {"smiles": "Cc1ccnc(N2C(=O)c3ccc([N+](=O)[O-])cc3C2=O)c1", "activity change, negative = inhibition": "-3.81% (inactive)"},
      {"smiles": "CCn1cc(C(=O)NCCO)c(=O)c2cc(F)c(N3CCN(C)CC3)cc21", "activity change, negative = inhibition": "2.44% (inactive)"},
      {"smiles": "COc1cc(OC)cc(C(=O)NNC(=O)CCOc2ccccc2OC)c1", "activity change, negative = inhibition": "10.8% (inactive)"},
      {"smiles": "CCOc1ccc(CC(=O)NC2CCN(Cc3ccccc3)CC2)cc1", "activity change, negative = inhibition": "1.1% (inactive)"},
      {"smiles": "CN(CC(=O)Nc1ccc(F)c(F)c1F)C(=O)C1CC(=O)N(C2CCCC2)C1", "note": "(stereo not given)", "activity change, negative = inhibition": "6.58% (inactive)"},
      {"smiles": "CCOC(=O)Cc1csc(NC(=O)CSc2nc(C)cc(=O)[nH]2)n1", "activity change, negative = inhibition": "4.44% (inactive)"},
      {"smiles": "COc1ccc(Cl)cc1NS(=O)(=O)c1cccc(C(=O)NCC2CCCO2)c1", "note": "(stereo not given)", "activity change, negative = inhibition": "-8.74% (inactive)"},
      {"smiles": "O=C(NNS(=O)(=O)c1ccc(F)cc1)c1ccc([N+](=O)[O-])cc1Cl", "activity change, negative = inhibition": "1.58% (inactive)"},
      {"smiles": "Cc1cc(S(=O)(=O)NC2CCCC2)ccc1-n1cnnn1", "activity change, negative = inhibition": "-4.46% (inactive)"},
      {"smiles": "CC(C)n1ncc2c(C(=O)Nc3ccc(CC#N)cc3)cc(C3CC3)nc21", "Potency": "14.7 µM (active)"},
      {"smiles": "COc1ccccc1NC(=O)C1CCN(C(=O)c2ccc(C(C)(C)C)cc2)CC1", "activity change, negative = inhibition": "-1.27% (inactive)"},
      {"smiles": "COc1ccccc1C(=O)NCCC(=O)NC1=NCCS1", "activity change, negative = inhibition": "13.4% (inactive)"},
      {"smiles": "COc1ccc2c3c(c(=O)oc2c1)C1O[C@](CCCCN2C(=O)c4ccccc4C2=O)(Cc2c1ccc1ccccc21)O3", "activity change, negative = inhibition": "44.1% [at 5.75 µM] (inactive)"},
      {"smiles": "CCCOc1ccc(NC(=O)C2CCCNC2=O)cc1", "note": "(stereo not given)", "activity change, negative = inhibition": "24.6% (inactive)"},
      {"smiles": "COc1cc([C@H](Cc2ccccc2)NC(C)=O)oc(=O)c1", "Potency": "9.28 µM (active)"},
      {"smiles": "Cc1ccc(O)c(NC(=S)NC(=O)COc2ccc(Br)cc2)c1", "activity change, negative = inhibition": "5.89% (inactive)"},
      {"smiles": "COc1ccc(CN(C)C(=O)c2cc(-c3ccc(C)cc3C)nc3ccccc23)c(OC)c1OC", "Potency": "9.28 µM (active)"},
      {"smiles": "COC(=O)c1ccc(NS(=O)(=O)c2cc3c4c(c2)C(C)C(=O)N4CCC3)cc1", "note": "(stereo not given)", "activity change, negative = inhibition": "3.26% (inactive)"},
      {"smiles": "CCCn1c(=O)c(C(=O)Nc2cc(C)ccn2)c(O)c2ccccc21", "activity change, negative = inhibition": "28.3% (inactive)"},
      {"smiles": "COc1ccccc1CCNS(=O)(=O)c1cn(C)nc1C", "activity change, negative = inhibition": "-12.3% (inactive)"},
      {"smiles": "CCCCn1c(N)c(N(Cc2ccccc2OC)C(=O)COc2cc(C)ccc2Cl)c(=O)[nH]c1=O", "activity change, negative = inhibition": "-29.8% (inactive)"},
      {"smiles": "O=C(NCc1ccco1)c1nc(-c2ccccc2)n(-c2ccccc2)n1", "activity change, negative = inhibition": "5.98% (inactive)"},
      {"smiles": "O=Cc1cn(-c2ccccc2)nc1-c1ccccn1", "activity change, negative = inhibition": "21.5% (inactive)"},
      {"smiles": "Nc1nc(Nc2ccccc2)nc(NCCO)c1[N+](=O)[O-]", "activity change, negative = inhibition": "-43.5% (inactive)"},
      {"smiles": "CCN1/C(=C\\c2ccc3ccccc3[n+]2CC)Sc2cc(C)ccc21", "Potency": "1.17 µM (active)"},
      {"smiles": "COc1ccc(S(=O)(=O)NCC(=O)NC2CC2)cc1OC", "activity change, negative = inhibition": "6.1% (inactive)"},
      {"smiles": "CCn1nccc1C(=O)Nc1ccc(Cl)c(Cl)c1", "activity change, negative = inhibition": "28.2% (inactive)"},
      {"smiles": "COc1ccccc1CNC(=O)c1ccc(CS(=O)(=O)c2ccccc2)o1", "activity change, negative = inhibition": "-13.2% (inactive)"},
      {"smiles": "O=C(COC(=O)c1cccc(Cl)c1)Nc1ccc2[nH]c(=O)[nH]c2c1", "activity change, negative = inhibition": "-34.1% (inactive)"},
      {"smiles": "O=C(CNC(=O)c1ccc(Br)o1)Nc1ccccc1", "activity change, negative = inhibition": "5.96% (inactive)"},
      {"smiles": "COc1cccc(NC(=O)CN(C)C(=O)CSC(=S)N2CCCC2)c1", "activity change, negative = inhibition": "6.54% (inactive)"}
    ]}
  ]
}
